Source: PubChem BioAssay (National Center for Advancing Translational Sciences (NCATS))
Sampled rows, rich in hits. Any-hit rate of the full collection: about 3.6%.
mTORC1 inh: Acumen qHTS Assay for Inhibitors of the mTORC1 Signaling Pathway in MEF (Tsc2-/-, p53-/-) Cells: Sytravon; AID 493208, 2011; Tsc2-/- p53-/- MEF, phospho-rpS6 immunofluorescence/PI, 24 h; Potency, µM (series often up to 38.3 µM), actives largely listed as inhibitors; 44,000 compounds, 0.78% hits; also: nearly all actives have a fitted effect of over 50% in size
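Plate MEFs (Tsc2-/-, p53-/-, empty vector) in DMEM/10% FBS; after 24 h add compound, incubate 24 h at 37 degree Celsius; fix in PFA/TX-100, block, stain phospho-rpS6 and 10 uM PI; scan at 488 nm; report % positive cells.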
PMP22 txn prim: Cell-based coincidence reporter assay to measure PMP22 gene transcription in S16 Pmp22-F2sN cells - Primary screen | S16 Pmp22-F2sN Schwann cells, FLuc/NLuc coincidence luminescence, 24 h | Potency, µM (highest dose often 57.5 µM), actives largely listed as inhibitors | 43,000 compounds, 2% hits; active = clear falling dose curves in both reporters; inconclusive = both reporters move, but less clearly or upward; inactive = either reporter flat; the % is the NLuc reporter signal
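Transcriptional readout in edited S16(c9) cells: two luciferases reported from the Pmp22 locus, measured in turn after 24 h compound incubation.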
SKOV3 invasion: Primary qHTS assay for Inhibitors of ovarian cancer metastasis using an organotypic tumor microenvironment (TME) model; SKOV3ip1-GFP adhesion/invasion on 3D omental model, fluorescence; Potency, µM (doses to about 45.8 µM), actives largely listed as inhibitors; 46,000 compounds, 0.1% hits; also: nearly all actives have a fitted effect of over 65% in size
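A 3D layer of primary human omental fibroblasts, mesothelial cells, fibronectin and collagen I, grown 48 hr, received SKOV3ip1-GFP cells in serum-free medium plus compounds at 0.36-46 umol/L. After 2 hr RT and 16 hr 37 C, fixed adherent GFP cells were counted; normalized to DMSO and tomatine.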
HTT prom inh: Primary qHTS for Identification of Small Molecule Inhibitors of Huntingtin Promoter Activity. HEK293 HTT promoter firefly luciferase reporter, 24 h. Potency, µM (series often up to 57.5 µM), most hits filed as inhibitors. 48,000 compounds, 0.93% hits. AID 1508623, 2021; also: nearly all actives have a fitted effect of over 50% in size
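Firefly luciferase readout (Dual-Glo, 10 min RT) after 24 h, 37 °C compound exposure (final up to 57.5 uM) of HEK293 reporter cells cultured 24 h beforehand; PTC124 at 50 uM final as control inhibitor; activity scaled vehicle 0%, zero RLU -100%.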
S16 viability: Cell viability qHTS assay in S16 Pmp22-F2sN cells | S16 Pmp22-F2sN Schwann cells viability, CellTiter-Glo, 24 h | Potency, µM (top dose mostly 57.5 µM), usual class: cytotoxic | 43,000 compounds, 0.48% hits; also: nearly all actives have a fitted effect of over 65% in size
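Viability was measured by CellTiter-Glo luminescence (15 min, room temperature). This followed 24 h at 37 °C of compound exposure (23 nL pin transfer) in S16 Pmp22-F2sN Schwann cells, 500-1,000 per well.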
HTT-AS promoter: Primary qHTS for Identification of Small Molecule Activators of Huntingtin-Antisense Promoter Activity; 48,000 compounds, 0.24% hits; AID 1508624, 2021; HEK293 HTT-AS promoter firefly luciferase reporter, 24 h; response scale: percent change from vehicle, -100% = no light; Potency, µM (series often up to 57.5 µM), usual class: activators; also: nearly all actives have a fitted effect of over 55% in size
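HEK293 luciferase promoter-reporter cells (2,500/well) plated 24 h, then compounds added at up to 57.5 uM final for 24 h at 37 °C. Firefly luminescence by Dual-Glo, normalized to vehicle (0%) and zero RLU (-100%).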
A number is an active result; - = inactive; ? = inconclusive; . = no result given. Unless noted, calls follow the shape of the dose curve; as a rule, active = well fitted curve in the direction sought with a large enough effect; inconclusive = small, poorly fitted or top-dose-only effect, or another doubt; inactive = no such curve, though single readings can be large; an effect the other way counts as inactive or inconclusive.

SMILES | mTORC1 inh | PMP22 txn prim | SKOV3 invasion | HTT prom inh | S16 viability | HTT-AS promoter
COc1cc(N2CCC(C(N)=O)CC2)ccc1Nc1nc(N)c(Cl)c(Nc2ccccc2S(=O)(=O)C(C)C)n1 | . | . | - | ? | . | -
Cc1ccc(NC(=O)CSc2nc(-c3ccc(F)cc3)nc3c2Cc2c(CO)cnc(C)c2O3)cc1C | - | - | - | - | - | -
CC(C)COc1ccc(C(=O)NCC2(N3CCN(C)CC3)CCCCC2)cc1 | 16.5µM | ? | ? | - | ? | -
CCOC(=O)c1cc2c(=O)n3ccccc3nc2n(CC2CCCO2)c1=NC(=O)c1ccc(OCC)cc1 (centres undefined) | - | ? | - | - | - | -
CNC(=O)c1cccc(-c2ccc3c(N4CCOC[C@H]4C)nc(N4CCOC[C@H]4C)nc3n2)c1 | . | . | - | ? | . | -
CCOc1ccccc1N(CC)C(=O)c1cc2c(=O)[nH]c3ccc(C)cc3c2s1 | - | ? | - | 2.51µM | - | -
CCOC(=O)c1cc2c(=O)n3ccccc3nc2n(CC2CCCO2)c1=NC(=O)c1cc(C)cc(C)c1 (centres undefined) | - | 1.5µM | - | ? | ? | -
CC(C)(C)OC(=O)CN(Cc1ccc(Cl)cc1)Cc1ccc([N+](=O)[O-])s1 | . | . | - | - | . | -
Cc1c(C(=O)Nc2ccc(C(=O)O)cc2)nnn1-c1ccccc1 | - | - | - | 2.5µM | - | -
COc1ccc(NC(=O)c2ccc3c(=O)n4nc(Nc5cccc(Cl)c5C)sc4nc3c2)cc1 | - | ? | - | - | ? | -
CN(C)C(=O)[C@H](O)[C@H](Cc1ccccc1)NC(=O)c1cc2cc(Cl)ccc2[nH]1 | . | . | - | ? | . | -
Cc1cc(=O)[nH]c2nnc(SCC(=O)Nc3cc(C(F)(F)F)ccc3Cl)n12 | - | ? | - | - | - | -
CCCS(=O)(=O)c1ncc(Cl)c(C(=O)N(Cc2ccccc2)Cc2ccco2)n1 | 16µM | 6.4µM | 2.2µM | ? | 2.2µM | -
CC(C)CC(=O)Nc1cccc(-c2cn3cccnc3n2)c1 | - | - | - | - | - | 16µM
CCc1ccc(OCC(=O)N(Cc2ccc(C)cc2)Cc2ccco2)cc1 | 4.14µM | ? | - | - | - | -
CC1=Nc2cc(C(=O)NC3CCCC3)ccc2Sc2ccc(Cl)cc21 | - | 5.32µM | - | ? | ? | -
Cn1ccc2c(OCC(=O)Nc3ccc(OC(F)(F)F)cc3)cccc2c1=O | - | ? | - | 20µM | ? | -
Cc1cccc(N2CCN(C(=O)c3ccc4nc(N5CCC(C)CC5)sc4c3)CC2)c1C | - | ? | - | 2.5µM | ? | -
CN(C)c1ccc(Nc2ncnc3sc4c(c23)CCCC4)cc1 | - | ? | - | 11µM | - | -
CCCOc1cccc(C(=O)Nc2cccc(NC(=O)c3ccc(Cl)cc3Cl)c2)c1 | - | - | - | - | ? | -
COc1ccc(NC(=O)CCS(=O)(=O)c2nc(-c3cccs3)cc(C(F)(F)F)n2)cc1OC | 13µM | ? | ? | ? | ? | -
Cc1ccc(C)c(N2CCN(CCCNC(=O)C3COc4ccccc4C3)CC2)c1 (centres undefined) | 12µM | ? | - | ? | ? | -
COc1cc2c(cc1NC(=O)C(C)Oc1ccccc1)oc1ccccc12 (centres undefined) | - | - | - | - | - | 4µM
Cc1cc(CN2CCN(c3c(Br)cnc4nc(-c5ccc(N6CCN(C)CC6)cc5)[nH]c34)CC2)no1 | . | . | - | - | . | -
Nc1ncn([C@@H]2O[C@H](CO)[C@@H](O)[C@@H]2O)c(=O)n1 | . | . | - | ? | . | -
SMILES | mTORC1 inh | PMP22 txn prim | SKOV3 invasion | HTT prom inh | S16 viability | HTT-AS promoter
CCCCCNC(=O)c1cc2c(=O)n3ccccc3nc2n1C | - | - | ? | - | - | 2µM
CNC(=O)c1cc(Nc2nnc(-c3ccc(O)cc3)c3ccccc23)ccc1OC | - | - | - | - | ? | -
CCOc1ccc(-c2cnc(NCc3ccc(C(F)(F)F)cc3)n2C)cc1 | 18µM | ? | - | - | - | -
COC(=O)N1CCN(Cc2cccc(NC(=O)Nc3ccc(C)nc3)c2F)CC1 | . | . | - | - | . | -
CCOc1ccccc1OCCNC(C)Cc1ccc(OC)c(S(N)(=O)=O)c1 (centres undefined) | . | . | - | - | . | -
NC(N)=Nc1nc(CSCCC(N)=NS(N)(=O)=O)cs1 | . | . | - | - | . | -
COc1ccc(NC(=O)c2c(NCc3ccc(C)o3)sc3c2CCC(C)C3)c(OC)c1 (centres undefined) | ? | ? | - | ? | ? | -
Cc1ccc(Nc2nc3nonc3nc2Nc2cccc(C(F)(F)F)c2)cc1Cl | ? | 7.6µM | - | 1.3µM | 11µM | -
Nc1nc(Cl)nc2c1ncn2[C@@H]1O[C@H](CO)[C@@H](O)[C@H]1F | . | . | - | ? | . | -
Cc1cc(C(=O)C(=O)Nc2nnc(C(C)C)s2)c(C)n1-c1ccccc1 | - | - | - | 6.3µM | - | -
CCN1CCN(c2cc(C)c3cc(NC(=O)c4cc(OC)c(OC)c(OC)c4)ccc3n2)CC1 | ? | - | - | - | - | -
CCCCNC(=O)CCc1c(C)nc2cc(-c3ccccc3)nn2c1C | - | - | - | 2µM | - | -
Cc1ccccc1-c1noc(-c2cc3ccccc3oc2=O)n1 | - | ? | - | - | - | 2.51µM
CCS(=O)(=O)c1ncc(Cl)c(C(=O)N(Cc2ccccc2)c2ccc(OC)cc2)n1 | 2.6µM | 2.2µM | ? | 16µM | 4.5µM | -
COc1ccc(-n2c(SCc3nc(-c4ccc(Cl)cc4)no3)nnc2-c2ccncc2)cc1 | - | ? | - | - | ? | -
Cc1cc(C)cc(NC(=O)Cn2c(=O)n(Cc3ccco3)c(=O)c3oc4ccccc4c32)c1 | - | ? | ? | - | - | -
Cc1cc(-c2ccc(S(=O)(=O)Nc3cccc(C(F)(F)F)c3)s2)on1 | - | ? | - | ? | - | -
